Out of some 3,200 compounds screened, about 300 (9.4%) showed activity. What follows is part of a selection rich in actives, with near analogues and random picks from the rest. Values without a mark were called inactive.
Tested on: A673/TR/shEF
Assay: cell viability (LOESS-normalised, relative to median of negative controls) (log2 ratio); higher = more viable cells (less compound effect), active = hit call of the paper (over 3 MAD below the median)
Settings: treatment time: 72 h
In short: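 Doxycycline, present or absent from 24 h before compounds, was used to induce EWS-FLI1 shRNA knockdown in A673/TR/shEF Ewing sarcoma cells at 1,500 per well in 384-well plates. Cells then received library compounds at two or more concentrations, or DMSO controls, for three days. Viability was measured by CellTiter-Glo luminescence on an Envision reader, and per-plate LOESS correction, division by the negative-control median and log2 transformation followed.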

[1] = 0.25 µM, library screen: screen2, EWS-FLI1 expression: high (no doxycycline)
[2] = 0.25 µM, library screen: screen2, EWS-FLI1 expression: low (doxycycline-induced shRNA knockdown)
[3] = 2.5 µM, library screen: screen2, EWS-FLI1 expression: high (no doxycycline)
[4] = 2.5 µM, library screen: screen2, EWS-FLI1 expression: low (doxycycline-induced shRNA knockdown)
[5] = 0.25 µM, library screen: screen1, EWS-FLI1 expression: high (no doxycycline)
[6] = 0.25 µM, library screen: screen1, EWS-FLI1 expression: low (doxycycline-induced shRNA knockdown)
[7] = 2.5 µM, library screen: screen1, EWS-FLI1 expression: high (no doxycycline)
[8] = 2.5 µM, library screen: screen1, EWS-FLI1 expression: low (doxycycline-induced shRNA knockdown)

COc1cc(C[C@@H](C)N)c(OC)cc1I
cell viability (log2) [1]: 0.178 | cell viability (log2) [2]: 0.0876 | cell viability (log2) [3]: 0.142 | cell viability (log2) [4]: 0.145

CCCC1CCCCN1 (stereo not given)
cell viability (log2) [5]: 0.115 | cell viability (log2) [6]: 0.153 | cell viability (log2) [7]: 0.172 | cell viability (log2) [8]: 0.128

CC(Cc1ccc(O)cc1)NCC(O)c1cc(O)cc(O)c1 (stereo not given)
cell viability (log2) [5]: 0.143 | cell viability (log2) [6]: 0.0538 | cell viability (log2) [1]: 0.23 | cell viability (log2) [2]: 0.0381 | cell viability (log2) [7]: 0.142 | cell viability (log2) [8]: 0.063 | cell viability (log2) [3]: 0.166 | cell viability (log2) [4]: 0.00325

CCCCCCCCCCCCCC(=O)O[C@@H]1[C@@H](C)[C@@]2(O)[C@@H](C=C(CO)C[C@]3(O)C(=O)C(C)=C[C@@H]23)[C@@H]2C(C)(C)[C@]12OC(C)=O
cell viability (log2) [1]: -0.184 (active) | cell viability (log2) [2]: -0.159 (active) | cell viability (log2) [3]: -0.478 (active) | cell viability (log2) [4]: -0.292 (active)

Oc1ccc2c3c1O[C@H]1c4[nH]c5ccccc5c4C[C@@]4(O)C(C2)N(CC2CC2)CCC314 (stereo not given in full)
cell viability (log2) [1]: 0.0893 | cell viability (log2) [2]: 0.051 | cell viability (log2) [3]: 0.0722 | cell viability (log2) [4]: 0.0157

C[C@]12CCC3C(CC[C@H]4C[C@H](O)CC[C@]34C)C1CC[C@@H]2C(=O)CO (stereo not given in full)
cell viability (log2) [1]: 0.139 | cell viability (log2) [2]: 0.0931 | cell viability (log2) [3]: 0.0348 | cell viability (log2) [4]: 0.0492

ClC1=C(Cl)C2(Cl)C3C(Cl)C(Cl)CC3C1(Cl)C2(Cl)Cl (stereo not given)
cell viability (log2) [5]: 0.143 | cell viability (log2) [6]: 0.19 | cell viability (log2) [7]: 0.185 | cell viability (log2) [8]: 0.0908

CC(N)C(O)c1ccc(O)c(O)c1 (stereo not given)
cell viability (log2) [5]: 0.119 | cell viability (log2) [6]: 0.0592 | cell viability (log2) [7]: 0.146 | cell viability (log2) [8]: 0.151

C#CCN[C@H](C)Cc1ccccc1
cell viability (log2) [1]: 0.265 | cell viability (log2) [2]: 0.101 | cell viability (log2) [3]: 0.0823 | cell viability (log2) [4]: 0.137

C=C(C)[C@H]1Cc2c(ccc3c(=O)c4c(oc23)COc2cc(OC)c(OC)cc2-4)O1
cell viability (log2) [5]: 0.0952 | cell viability (log2) [6]: -0.0101 | cell viability (log2) [7]: 0.0848 | cell viability (log2) [8]: -0.0847

COc1cc2c(cc1OC)C1C(=O)c3ccc(O)c(CC=C(C)C)c3OC1CO2 (stereo not given)
cell viability (log2) [5]: 0.0263 | cell viability (log2) [6]: 0.0494 | cell viability (log2) [7]: 0.046 | cell viability (log2) [8]: 0.0598

COc1cc2c(cc1OC)-c1c(oc3c4c(ccc3c1=O)OC(C(C)C)C4)CO2 (stereo not given)
cell viability (log2) [5]: 0.0422 | cell viability (log2) [6]: 0.0484 | cell viability (log2) [7]: 0.122 | cell viability (log2) [8]: 0.0221

COc1cc2c(cc1OC)[C@H]1C(=O)c3ccc4c(c3O[C@H]1CO2)C[C@@H](C(C)C)O4
cell viability (log2) [5]: -1.56 (active) | cell viability (log2) [6]: -0.67 (active) | cell viability (log2) [7]: -2.2 (active) | cell viability (log2) [8]: -0.747 (active)

C=C(C)[C@H]1Cc2c(ccc3c2O[C@@H]2COc4cc(OC)c(OC)cc4[C@@H]2C3=O)O1
cell viability (log2) (0.025 µM, library screen: screen2, EWS-FLI1 expression: high (no doxycycline)): 0.0593 | cell viability (log2) (0.025 µM, library screen: screen2, EWS-FLI1 expression: low (doxycycline-induced shRNA knockdown)): 0.0961 | cell viability (log2) [5]: -1.71 (active) | cell viability (log2) [6]: -0.663 (active) | cell viability (log2) [1]: -0.962 (active) | cell viability (log2) [2]: -0.539 (active) | cell viability (log2) [7]: -2.87 (active) | cell viability (log2) [8]: -1.24 (active) | cell viability (log2) [3]: -2.41 (active) | cell viability (log2) [4]: -0.955 (active) | cell viability (log2) (25 µM, library screen: screen2, EWS-FLI1 expression: high (no doxycycline)): -3.79 (active) | cell viability (log2) (25 µM, library screen: screen2, EWS-FLI1 expression: low (doxycycline-induced shRNA knockdown)): -1.03 (active)

COc1cc2c(cc1OC)[C@@H]1C(=O)c3ccc4oc(C(C)C)cc4c3O[C@@H]1CO2
cell viability (log2) [5]: 0.0223 | cell viability (log2) [6]: 0.0518 | cell viability (log2) [7]: -0.307 (active) | cell viability (log2) [8]: -0.129

CCOP(=S)(OCC)SCn1c(=O)oc2cc(Cl)ccc21
cell viability (log2) [5]: 0.0867 | cell viability (log2) [6]: 0.153 | cell viability (log2) [7]: 0.166 | cell viability (log2) [8]: 0.163

CCOCN(C(=O)CCl)c1c(C)cccc1CC
cell viability (log2) [5]: 0.105 | cell viability (log2) [6]: 0.0121 | cell viability (log2) [7]: 0.0903 | cell viability (log2) [8]: -0.17

CC(=O)O[C@@H]1C2CC[C@@H]3C1(C[C@@H](O)[C@@]1(O)[C@@H](C[C@H](O)C1(C)C)[C@]3(C)O)C[C@@]2(C)O (stereo not given in full)
cell viability (log2) [5]: 0.0646 | cell viability (log2) [6]: 0.00107 | cell viability (log2) [7]: 0.0644 | cell viability (log2) [8]: 0.0594

COc1cc2occc2c2oc(=O)ccc12
cell viability (log2) [5]: 0.133 | cell viability (log2) [6]: -0.00777 | cell viability (log2) [7]: 0.146 | cell viability (log2) [8]: 0.0199

CCOC(=O)CC(SP(=S)(OC)OC)C(=O)OCC (stereo not given)
cell viability (log2) [5]: 0.0518 | cell viability (log2) [6]: 0.0626 | cell viability (log2) [7]: 0.101 | cell viability (log2) [8]: 0.14

CN[C@@H]1[C@@H](O)[C@@H](O[C@@H]2[C@@H](O)[C@H](O[C@H]3O[C@H](CN)CC[C@H]3N)[C@@H](N)C[C@H]2N)OC[C@]1(C)O
cell viability (log2) [5]: 0.0502 | cell viability (log2) [6]: -0.0312 | cell viability (log2) [7]: 0.184 | cell viability (log2) [8]: 0.0476

CC1(C)C2CC(=O)[C@]3(C)C(CC[C@@]4(C)[C@H](c5ccoc5)OC(=O)[C@H]5O[C@]543)[C@@]2(C)C=C[C@@H]1O (stereo not given in full)
cell viability (log2) [5]: 0.0868 | cell viability (log2) [6]: 0.0799 | cell viability (log2) [7]: 0.177 | cell viability (log2) [8]: 0.105

Reference: the supplement of paper PMC6089552
